Among the test systems are SR leukemia; RPMI-8226 leukemia; OVCAR-8 ovarian; OVCAR-5 ovarian; OVCAR-4 ovarian; SK-OV-3 ovarian; IGROV1 ovarian; OVCAR-3 ovarian; HS 578T breast; NCI/ADR-RES ovarian.
Holding throughout (assay): NCI-60 one-dose screen, 48 h (100 = growth as untreated, 0 = no growth, -100 = all killed)
Common to all, as to settings: 10 µM unless noted

Compounds without any hit were thinned out: in the full panel of roughly 83,000, 20% have a hit.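 Cells were grown in 96-well plates and exposed to the test compound at a single concentration for 48 hours; results are reported as percent growth, with values below 10 considered active.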 A number with no mark means an inactive call. Activity calls are given as the source filed them.

For `CCn1cnc(C[C@H](NC(=O)[C@H](CCCCNC(=O)Nc2cc(C(F)(F)F)cc(C(F)(F)F)c2)NC(=O)Nc2cc(C(F)(F)F)cc(C(F)(F)F)c2)C(=O)OC)c1`, the growth with SR leukemia is -29% [100 µM] (active); in the experiment on RPMI-8226 leukemia, -42.4% [100 µM] (active); in the experiment on OVCAR-8 ovarian it was -9.32% [100 µM] (active); in the experiment with OVCAR-5 ovarian, -67.9% [100 µM] (active); in the experiment on OVCAR-4 ovarian, -17.2% [100 µM] (active); in the experiment on SK-OV-3 ovarian it was -23.7% [100 µM] (active). In addition, the growth in the experiment with IGROV1 ovarian was -23.5% [100 µM] (active); with OVCAR-3 ovarian it was -90.2% [100 µM] (active); in the experiment with HS 578T breast it was -7.06% [100 µM] (active); in the experiment with NCI/ADR-RES ovarian, 51.5% [100 µM].
In the case of `COc1ccc2c(c1)sc1nc(-c3ccc(Br)cc3)cn12`, the growth in the experiment on SR leukemia was 120%; with RPMI-8226 leukemia, 112%; in the experiment with OVCAR-8 ovarian, 102%; in the experiment with OVCAR-5 ovarian it was 101%; with OVCAR-4 ovarian, 100%; in the experiment on SK-OV-3 ovarian it was 117%. The growth in the experiment with IGROV1 ovarian is -23.9% (active); with OVCAR-3 ovarian, 122%; in the experiment with HS 578T breast it was 125%; in the experiment with NCI/ADR-RES ovarian, 92.4%.
Turning to `C[C@H]1O[C@@H](O[C@H]2[C@@H](O)C[C@H](O[C@H]3[C@@H](O)C[C@H](O[C@H]4CC[C@]5(C)C6C[C@@H](O)[C@]7(C)[C@@H](C8=CC(=O)OC8)CC[C@]7(O)C6CC[C@@H]5C4)O[C@@H]3C)O[C@@H]2C)C[C@H](O)[C@@H]1O` (stereo not given in full), the growth in the experiment with SR leukemia is -9.87% (active); with RPMI-8226 leukemia it was -23.7% (active); with OVCAR-8 ovarian it was -93.5% (active); with OVCAR-5 ovarian it was -99.7% (active); in the experiment with OVCAR-4 ovarian, -29.6% (active); in the experiment on SK-OV-3 ovarian, -93.3% (active). The growth in the experiment with IGROV1 ovarian is -38.4% (active); with OVCAR-3 ovarian, -100% (active); in the experiment with HS 578T breast it was -9.01% (active); in the experiment on NCI/ADR-RES ovarian it was -87.7% (active).
Consider `N#Cc1c(-c2ccccc2)cc(-c2ccccc2)n(CCCCCCC(=O)O)c1=O`, for which the growth in the experiment with SR leukemia is 88.4%; with RPMI-8226 leukemia, 108%; with OVCAR-8 ovarian, 69.4%; in the experiment with OVCAR-5 ovarian it was 99.5%; in the experiment with OVCAR-4 ovarian it was 111%; in the experiment on SK-OV-3 ovarian, 117%. Also, the growth was 105% with IGROV1 ovarian, 109% with OVCAR-3 ovarian, 101% with HS 578T breast and 102% with NCI/ADR-RES ovarian.
Consider `CN1CCN(c2nc3scc(-c4ccccc4)c3c(=O)[nH]2)CC1`, for which the growth was 94.1% in the experiment with SR leukemia; 97.4% in the experiment on RPMI-8226 leukemia; 106% in the experiment with OVCAR-8 ovarian; 93% with OVCAR-5 ovarian; 97.4% with OVCAR-4 ovarian; 103% with SK-OV-3 ovarian. The growth was 97.6% in the experiment with IGROV1 ovarian, 102% in the experiment with OVCAR-3 ovarian, 100% in the experiment with HS 578T breast and 99.2% in the experiment with NCI/ADR-RES ovarian.
Turning to `NS(=O)(=O)c1ccc(-n2ncc3c(N/N=C/c4ccccc4)ncnc32)cc1`, the growth was 50.8% with SR leukemia; 83.4% in the experiment on RPMI-8226 leukemia; 55.5% in the experiment on OVCAR-8 ovarian; 97.2% in the experiment on OVCAR-5 ovarian; 54.3% in the experiment on OVCAR-4 ovarian; 107% in the experiment on SK-OV-3 ovarian. The growth in the experiment on IGROV1 ovarian is 76.5%; in the experiment on OVCAR-3 ovarian, 99.9%; with HS 578T breast, 113%; in the experiment with NCI/ADR-RES ovarian, 87.6%.
Consider `COc1cnc2c(c1)C(=O)c1c-2n(CCCNC2=NCCS2)c(=O)c2cc(F)ccc12`, for which the growth with SR leukemia was -8.78% (active); in the experiment on RPMI-8226 leukemia it was -14.3% (active); in the experiment on OVCAR-8 ovarian, 31.3%; in the experiment with OVCAR-5 ovarian, 53.2%; in the experiment on OVCAR-4 ovarian, 63.1%; with SK-OV-3 ovarian, 11.1%. The growth in the experiment with IGROV1 ovarian was 38%; in the experiment with OVCAR-3 ovarian it was 32.6%; in the experiment with HS 578T breast, 65.5%; in the experiment with NCI/ADR-RES ovarian, 34.6%.
Consider `Cc1ccc(C2=NNC(c3sc(Cl)nc3Cl)C2)cc1` (stereo not given), for which the growth in the experiment with SR leukemia is 3.24% (active); in the experiment on RPMI-8226 leukemia it was 97.9%; in the experiment on OVCAR-8 ovarian it was 100%; in the experiment on OVCAR-5 ovarian it was 116%; in the experiment with OVCAR-4 ovarian it was 84.7%; with SK-OV-3 ovarian, 88.4%. Besides, the growth in the experiment on IGROV1 ovarian is 80.6%; in the experiment with OVCAR-3 ovarian, 101%; in the experiment with HS 578T breast, 116%; in the experiment with NCI/ADR-RES ovarian it was 94.5%.
For the compound `COc1ccc(CCN2C(=O)CCC3=C2CCCC3=O)cc1OC`, the growth in the experiment with SR leukemia was 101%; in the experiment on RPMI-8226 leukemia it was 98.1%; in the experiment on OVCAR-8 ovarian, 102%; in the experiment with OVCAR-5 ovarian, 104%; with OVCAR-4 ovarian, 102%; with SK-OV-3 ovarian it was 100%. In addition, the growth was 108% in the experiment on IGROV1 ovarian, 120% with OVCAR-3 ovarian, 94.6% in the experiment with HS 578T breast and 98.2% in the experiment with NCI/ADR-RES ovarian.
`N#Cc1c(-c2ccc(F)cc2)n2c(nc1=O)SC(=O)C2=O`: the growth is 91.3% with SR leukemia; 76.8% with RPMI-8226 leukemia; 98% with OVCAR-8 ovarian; 110% with OVCAR-5 ovarian; 100% in the experiment with OVCAR-4 ovarian; 115% in the experiment with SK-OV-3 ovarian. Moreover, the growth with IGROV1 ovarian is 108%; in the experiment with OVCAR-3 ovarian, 123%; with HS 578T breast, 104%; with NCI/ADR-RES ovarian it was 94.5%.
In the case of `C[C@@H]1C[C@@H]([C@@H](CC2CC(=O)NC(=O)C2)OC(=O)CC(=O)c2ccccc2)C(=O)[C@@H](C)C1`, the growth was 31.1% with SR leukemia; 17.4% in the experiment on RPMI-8226 leukemia; 12.5% in the experiment on OVCAR-8 ovarian; 16.8% in the experiment with OVCAR-5 ovarian; 20.2% in the experiment with OVCAR-4 ovarian; -3.27% (active) in the experiment with SK-OV-3 ovarian. Also, the growth is -10.4% (active) in the experiment with IGROV1 ovarian, 19.4% in the experiment with OVCAR-3 ovarian, 19.4% in the experiment on HS 578T breast and 10.3% with NCI/ADR-RES ovarian.
With `COc1ccc(Cl)cc1Nc1nc(C(F)(F)F)ccc1C(=O)N/N=C/c1c(Cl)cccc1Cl`, the growth in the experiment with SR leukemia was 22%; in the experiment on RPMI-8226 leukemia, 40.1%; with OVCAR-8 ovarian it was 55.2%; with OVCAR-5 ovarian it was 75.3%; in the experiment on OVCAR-4 ovarian, 39%; in the experiment with SK-OV-3 ovarian, 49.7%. Further, the growth was 29.6% in the experiment with IGROV1 ovarian, -2.74% (active) in the experiment with OVCAR-3 ovarian, 54.3% with HS 578T breast and 49.9% with NCI/ADR-RES ovarian.
For the compound `COc1ccc(-c2nnc3c4[nH]cnc4ncn23)c(OC)c1`, the growth in the experiment on SR leukemia was 15.5%; with RPMI-8226 leukemia it was 9.32% (active); with OVCAR-8 ovarian, 18.4%; in the experiment on OVCAR-5 ovarian it was 17%; in the experiment on OVCAR-4 ovarian, 36.8%; in the experiment with SK-OV-3 ovarian, 11.4%. The growth in the experiment on IGROV1 ovarian is 45.8%; in the experiment with OVCAR-3 ovarian it was 13.4%; in the experiment with HS 578T breast, 54.4%; with NCI/ADR-RES ovarian, 17.6%.
Turning to `CCOc1nc(-c2ccco2)n2nc(-c3ccco3)cc2n1`, the growth in the experiment on SR leukemia is 123%; with RPMI-8226 leukemia, 84.4%; in the experiment on OVCAR-8 ovarian, 97%; in the experiment on OVCAR-5 ovarian, 108%; with OVCAR-4 ovarian it was 87.2%; in the experiment on SK-OV-3 ovarian it was 110%. Further, the growth with IGROV1 ovarian is 106%; with OVCAR-3 ovarian, 122%; with HS 578T breast, 95.7%; in the experiment on NCI/ADR-RES ovarian, 99.5%.

For the origin of these results see PubChem BioAssay (NCI).
